Our source for the Potency values is PubChem BioAssay AID2762 (National Center for Advancing Translational Sciences (NCATS), 2010).

The experiment addresses Nuclear receptor ROR-gamma (Mus musculus) (UniProt P51450). The experiment is described as follows: Concentration response confirmation assay for inhibitors of ROR gamma transcriptional activity. The gist of the method: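 A Gal4/UAS one-hybrid system in insect cells: metallothionein-promoter Gal4–ROR gamma fusion plus Photinus luciferase reporter. Copper sulfate 700 uM final, 20 hr ambient incubation, luminescent detection after 10 min with reagent.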

Results filed as inconclusive are left out. Calls of active or inactive are those of the source. The call rests on the fitted dose curve; in most records, active means well fitted inhibition curve with a large enough effect; inconclusive means small, poorly fitted or top-dose-only effect, or effect the other way; inactive means no such curve, though single readings can be large or run the other way.

Chain of Nuclear receptor ROR-gamma (Mus musculus) (P51450 whole entry, looked up, the tested form may be a part): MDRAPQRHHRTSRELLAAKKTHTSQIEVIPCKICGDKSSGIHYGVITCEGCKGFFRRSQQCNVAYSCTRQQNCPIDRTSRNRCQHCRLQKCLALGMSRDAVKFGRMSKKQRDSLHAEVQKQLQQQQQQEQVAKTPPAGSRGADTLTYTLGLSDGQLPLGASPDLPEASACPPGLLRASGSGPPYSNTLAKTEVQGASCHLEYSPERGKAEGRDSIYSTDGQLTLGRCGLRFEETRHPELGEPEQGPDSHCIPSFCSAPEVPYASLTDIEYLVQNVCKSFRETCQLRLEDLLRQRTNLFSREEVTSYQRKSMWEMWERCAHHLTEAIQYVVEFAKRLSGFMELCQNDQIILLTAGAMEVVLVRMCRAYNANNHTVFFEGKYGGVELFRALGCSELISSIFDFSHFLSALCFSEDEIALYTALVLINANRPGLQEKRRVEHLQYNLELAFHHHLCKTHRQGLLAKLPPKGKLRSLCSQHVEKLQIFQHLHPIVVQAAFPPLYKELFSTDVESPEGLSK

Take `Cc1ccc(C)c(/C=N/n2cc(-c3ccccc3)[nH]c2=S)c1`: the Potency was 791 nM (active).

For `COc1ccc(-n2ncc(Cl)c(Cl)c2=O)cc1`, the Potency was 8880 nM (active).

As for `O=S(=O)(c1ccc(NC(=S)N/N=C/c2ccc(Oc3ccccc3)cc2)cc1)N1CCOCC1`, the Potency is 1120 nM (active).

In the case of `CCOC(=O)c1sc(NC(=O)c2cc3c(s2)CCC(C)C3)nc1C` (centres undefined), the Potency is 99.6 nM (active).

For the molecule `Cc1ccc(Oc2nc(-c3ccccn3)nc3ccccc23)cc1`, the Potency is 396 nM (active).

Regarding `COc1ccc(C(C#N)N2N=C(C)CC2c2ccccc2)cc1` (centres undefined), the Potency entry is “inactive”.

Consider `O=S(=O)(NCc1ccccn1)C(F)(F)F`, for which the Potency is 7050 nM (active).

As for `O=C1CC(c2ccc(F)cc2)CC(O)=C1C1NCCc2ccccc21` (centres undefined), the Potency result was “inactive”.

`Cc1ccc2nc(-c3ccc(NC(=O)COC(=O)c4ccc(=O)[nH]c4)cc3)sc2c1`: the Potency was 1410 nM (active).

Regarding `Cc1ccc(-c2n[nH]c(=S)n2/N=C/C=C\c2ccccc2[N+](=O)[O-])cc1`, the Potency entry was “inactive”.

For the molecule `O=c1c2cc(Br)ccc2[nH]c(=S)n1Cc1cccnc1`, the Potency was 11200 nM (active).

`COC(=O)c1ccc(OCC(=O)c2ccc(O)cc2O)cc1`: the Potency is 125 nM (active).

With `CCN1CCCc2cc(CN(CCN3CCOCC3)C(=S)Nc3ccccc3C)ccc21`, the Potency was 9960 nM (active).

Consider `O=C(NCC1CCCO1)C(C(=O)c1ccccc1)n1ccccc1=O` (centres undefined), for which the Potency entry was “inactive”.

`Cc1cccc(-c2ocnc2C(=O)Nc2ccccc2NC(=O)c2ccccn2)c1`: the Potency is 2230 nM (active).

As to `COc1ccc(OC)c(/C=C2\SC(=S)N(C(C(=O)O)c3ccccc3)C2=O)c1` (centres undefined), the Potency entry was “inactive”.

In the case of `CCOC(=O)c1sc(NC(=O)c2ccc(S(=O)(=O)N(C)C)cc2)nc1C`, the Potency was 79.1 nM (active).

On to `Clc1ccccc1/C=N/NC1=Nc2cccc3cccc1c23`, for which the Potency is 199 nM (active).

In the case of `CCn1nc(C)c(CN2CCC(n3nccc3NC(=O)c3ccc4c(c3)OCO4)CC2)c1C`, the Potency entry is “inactive”.
